According to PubChem BioAssay (EPA / NIEHS):
Results filed as inconclusive are left out. The source made the active and inactive calls. How the source made its calls, unless noted: active means hit-call score of the fitted dose curve at least 0.9, where 1 is the maximum; inactive means score below 0.9.

Legend:
[1] = ATG_TAL_CIS: Attagene CIS-FACTORIAL HepG2 Assay for human TAL Basal Promoter (AID 2282966); settings: HepG2 Attagene cis-factorial TAL promoter reporter; actives raise or lower the signal;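 further: background control endpoint measuring basal TAL promoter reporter mRNA not a specific factor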
Outline: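 Background-control endpoint: basal TAL promoter reporter transcripts in transiently transfected HepG2, measured 24 h after dosing. Read-out by RT-PCR with fluorescent primer extension and capillary electrophoresis; gain or loss of signal fitted relative to DMSO.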

[2] = ATG_TGFb_CIS: Attagene CIS-FACTORIAL HepG2 Assay for human Transforming Growth Factor (TGF) (AID 2282967); settings: HepG2 Attagene CIS TGFb reporter, mRNA transcription; actives raise or lower the signal
Outline: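 After a 24-hour incubation with compound, transfected HepG2 cells were lysed for RNA; reporter cDNA was amplified, fluorescently end-labeled and separated by CE. DMSO served as baseline for bidirectional fits.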

[3] = ATG_VDRE_CIS: Attagene CIS-FACTORIAL HepG2 Assay for human Vitamin D Receptor Element (VDRE) (AID 2282968); settings: HepG2 VDRE cis-reporter transcription, actives raise or lower the signal
Outline: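 Measures endogenous factor activity through cis-element-driven reporter transcripts in transiently transfected HepG2. Cells are treated 24 h; reporter mRNA is quantified by RT-PCR and capillary electrophoresis; fitting is bidirectional.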

[4] = molecular target: X-box-binding protein 1 (Homo sapiens) (UniProt P17861); test: ATG_Xbp1_CIS: Attagene CIS-FACTORIAL HepG2 Assay for human X-box Binding Protein 1 (XBP1) (AID 2282972); settings: HepG2 XBP1 cis-element reporter, Attagene multiplex; actives raise or lower the signal
Outline: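 Reporter transcripts were quantified by RT-PCR with fluorescent primer extension and capillary electrophoresis after 24 h chemical exposure. Cells: transiently transfected HepG2 carrying cis-regulated reporter constructs; data fitted bidirectionally relative to DMSO.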

[5] = ATG_M_19_TRANS: Attagene TRANS-FACTORIAL HepG2 Assay for M19 Transcription Factor (Internal Marker) (AID 2282974; active means hit-call score of the fitted dose curve at least 0.9, where 1 is the maximum); settings: HepG2 Attagene TRANS-FACTORIAL M19 internal marker reporter
Outline: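 Background-control readout: after 24 h chemical exposure of transfected HepG2 carrying GAL4-driven reporter units, RNA was reverse-transcribed, amplified, fluorescently labeled and sized by capillary electrophoresis; gain-of-signal fit against DMSO.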

[6] = ATG_GAL4_TRANS: Attagene TRANS-FACTORIAL HepG2 Assay for GAL4 (Internal Marker) (AID 2282976; active means hit-call score of the fitted dose curve at least 0.9, where 1 is the maximum); settings: HepG2 Attagene TRANS GAL4 internal marker reporter
Outline: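 In transfected human HepG2 liver cells dosed 24 h, GAL4 reporter mRNA serves as a baseline marker. Detection by RT-PCR with fluorescent capillary electrophoresis, activity fitted upward relative to DMSO.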

[7] = molecular target: Nuclear receptor subfamily 1 group I member 3 (Homo sapiens) (UniProt Q14994); test: ATG_CAR_TRANS: Attagene TRANS-FACTORIAL HepG2 Assay for human Constitutive Androstane Receptor (CAR) (AID 2282969; active means hit-call score of the fitted dose curve at least 0.9, where 1 is the maximum;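 further: activators raise reporter mRNA above DMSO so AC50 marks induction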); settings: HepG2 Attagene TRANS-FACTORIAL CAR reporter
Outline: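 Signal is reporter mRNA induction relative to DMSO, measured 24 h after dosing by RT-PCR with fluorescent primer extension and capillary electrophoresis. Human HepG2 liver cells carried transiently transfected chimeric NR-Gal4/GAL4-UAS reporter constructs.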

[8] = molecular target: Estrogen receptor (Homo sapiens) (UniProt P03372); test: ATG_ERa_TRANS: Attagene TRANS-FACTORIAL HepG2 Assay for human Estrogen Receptor alpha (ERa) (AID 2282970; active means hit-call score of the fitted dose curve at least 0.9, where 1 is the maximum); settings: HepG2 Attagene TRANS ERa GAL4 reporter, mRNA
Outline: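 Reporter transcripts were measured 24 h after dosing by RT-PCR with fluorescent primer extension and capillary electrophoresis. The system is transiently transfected HepG2 expressing exogenous NR-Gal4 chimeras driving GAL4-UAS reporters; DMSO is the baseline.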

[9] = molecular target: Estrogen-related receptor gamma (Homo sapiens) (UniProt P62508); test: ATG_ERRg_TRANS: Attagene TRANS-FACTORIAL HepG2 Assay for human Estrogen-Related Receptor gamma (ERRg) (AID 2282977; active means hit-call score of the fitted dose curve at least 0.9, where 1 is the maximum;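 further: hits increase reporter signal over DMSO so potencies reflect activators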); settings: HepG2 Attagene TRANS reporter, ERRg transactivation
Outline: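 Exogenous NR-Gal4 chimera activity was assessed in HepG2 cells bearing transfected GAL4-UAS reporters. After 24 h dosing, total RNA underwent RT-PCR, fluorescent primer extension and HpaI digestion before capillary electrophoresis, with gain of signal scored against DMSO.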

Measured: AC50

X-box-binding protein 1 (Homo sapiens), sequence (P17861 whole entry, looked up): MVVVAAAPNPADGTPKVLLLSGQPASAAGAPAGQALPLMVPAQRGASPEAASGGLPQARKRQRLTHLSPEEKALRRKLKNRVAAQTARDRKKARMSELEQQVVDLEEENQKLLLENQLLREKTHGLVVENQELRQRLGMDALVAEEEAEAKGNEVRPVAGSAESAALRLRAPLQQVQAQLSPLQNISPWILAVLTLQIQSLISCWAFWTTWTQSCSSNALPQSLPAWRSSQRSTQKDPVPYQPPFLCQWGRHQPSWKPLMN
Estrogen-related receptor gamma (Homo sapiens), sequence (P62508 whole entry, looked up, the tested form may be a part): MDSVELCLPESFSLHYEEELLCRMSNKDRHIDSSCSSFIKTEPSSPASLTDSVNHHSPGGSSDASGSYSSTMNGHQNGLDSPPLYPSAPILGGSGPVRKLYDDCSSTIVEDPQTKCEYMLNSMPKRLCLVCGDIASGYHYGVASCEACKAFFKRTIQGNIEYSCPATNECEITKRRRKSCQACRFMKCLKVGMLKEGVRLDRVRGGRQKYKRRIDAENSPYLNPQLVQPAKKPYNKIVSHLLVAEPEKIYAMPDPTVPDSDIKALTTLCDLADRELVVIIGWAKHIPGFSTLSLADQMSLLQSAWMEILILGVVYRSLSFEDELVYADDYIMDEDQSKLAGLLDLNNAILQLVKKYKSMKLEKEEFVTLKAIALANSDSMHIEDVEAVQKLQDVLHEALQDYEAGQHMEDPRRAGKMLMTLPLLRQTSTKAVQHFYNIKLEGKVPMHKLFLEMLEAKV
Nuclear receptor subfamily 1 group I member 3 (Homo sapiens), sequence (Q14994 whole entry, looked up, the tested form may be a part): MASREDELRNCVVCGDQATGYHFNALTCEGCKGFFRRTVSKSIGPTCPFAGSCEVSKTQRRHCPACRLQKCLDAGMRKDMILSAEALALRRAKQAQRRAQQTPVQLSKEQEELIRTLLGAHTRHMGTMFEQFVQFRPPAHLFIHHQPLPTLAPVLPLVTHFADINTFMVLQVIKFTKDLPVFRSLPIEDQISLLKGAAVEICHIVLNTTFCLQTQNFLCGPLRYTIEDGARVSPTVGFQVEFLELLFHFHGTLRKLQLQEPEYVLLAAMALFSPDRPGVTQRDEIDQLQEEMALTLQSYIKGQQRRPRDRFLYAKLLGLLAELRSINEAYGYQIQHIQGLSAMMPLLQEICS
Estrogen receptor (Homo sapiens), sequence (P03372 whole entry, looked up, the tested form may be a part): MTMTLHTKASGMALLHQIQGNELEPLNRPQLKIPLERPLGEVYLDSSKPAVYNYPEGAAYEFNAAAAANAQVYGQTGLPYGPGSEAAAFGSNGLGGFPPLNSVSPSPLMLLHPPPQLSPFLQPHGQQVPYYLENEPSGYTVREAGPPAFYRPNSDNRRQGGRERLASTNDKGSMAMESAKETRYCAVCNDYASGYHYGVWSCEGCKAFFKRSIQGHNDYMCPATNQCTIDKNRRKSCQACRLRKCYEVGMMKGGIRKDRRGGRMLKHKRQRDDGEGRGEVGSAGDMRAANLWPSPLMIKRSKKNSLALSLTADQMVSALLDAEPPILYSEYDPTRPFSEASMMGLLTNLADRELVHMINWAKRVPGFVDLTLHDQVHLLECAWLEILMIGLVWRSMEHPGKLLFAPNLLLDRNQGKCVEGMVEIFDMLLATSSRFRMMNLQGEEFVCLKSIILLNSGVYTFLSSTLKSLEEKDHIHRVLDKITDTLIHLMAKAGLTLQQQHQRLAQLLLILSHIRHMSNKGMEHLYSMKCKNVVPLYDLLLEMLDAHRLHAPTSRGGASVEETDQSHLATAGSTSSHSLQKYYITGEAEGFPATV

O=S(=O)(O)NC1CCCCC1
inactive: [1] | [2] | [3] | [4] | [5]

COc1ccc(O)cc1
not listed: [7] | [8] | [9]
inactive: all other assays above

CCOc1ccccc1OCC
inactive: [1] | [2] | [3] | [4]

CCCCCC=CCC(=O)OC
not listed: [7] | [8] | [9]
inactive: all other assays above

CCCCO
not listed: [7] | [8] | [9]
inactive: all other assays above

C=C(C)C(=O)NCCCN(C)C
not listed: [7] | [8] | [9]
inactive: all other assays above

Clc1ccc(Cl)c(Cl)c1Cl
inactive: [1] | [3] | [4] | [5] | [6]
active: [2] 19.8 µM

O=C=NC1CCC(CC2CCC(N=C=O)CC2)CC1 (centres undefined)
active: [1] 26.8 µM | [2] 59.2 µM | [3] 37.5 µM | [4] 85.1 µM

CCC(C)CCCC(C)(C)O (centres undefined)
inactive: [1] | [2] | [3] | [4] | [5]

CCC(C)(O)CCC=C(C)C (centres undefined)
inactive: [1] | [2] | [3] | [4] | [5]

OC1C(O)C(O)C(O)C(O)C1O (centres undefined)
not listed: [7] | [8] | [9]
inactive: all other assays above

O=C(O)c1ccc(C(=O)O)cc1
not listed: [7] | [8] | [9]
inactive: all other assays above

CN(CCOc1ccc(CC2SC(=O)NC2=O)cc1)c1ccccn1 (centres undefined)
not listed: [3] | [6] | [9]
inactive: all other assays above

O=C1NC(=O)c2ccccc21
inactive: [1] | [2] | [3] | [4] | [6]

O=C1CCc2ccccc2O1
inactive: [1] | [2] | [3] | [4] | [6]

Cc1ccc(C(C)C)cc1O
active: [3] 26.9 µM
inactive: [1] | [2] | [4] | [6]

CCCCOCCOCCOCCOCCO
inactive: [1] | [2] | [3] | [4] | [6]

COc1cc(C(C)(C)C)c(O)c(C(C)(C)C)c1
not listed: [5] | [7] | [8]
inactive: all other assays above

N#Cc1nc(Cl)c(Cl)c(Cl)c1Cl
active: [3] 4.14 µM | [4] 5.85 µM
inactive: [1] | [2] | [9]

OCc1cccnc1
not listed: [3] | [9]
inactive: all other assays above

Sc1nc(S)nc(S)n1
inactive: [1] | [2] | [3] | [4] | [6]

CC(C)=CCC/C(C)=C/COC=O
inactive: [1] | [2] | [3] | [4] | [6]

S=C(S)NCCNC(=S)S
inactive: [1] | [2] | [3] | [4] | [6]

Cc1cc(C2(c3cc(C)c(O)cc3C)OS(=O)(=O)c3ccccc32)c(C)cc1O
active: [8] 4.2 µM
not listed: [3] | [9]
inactive: all other assays above

Clc1nc(C(Cl)(Cl)Cl)c(Cl)c(Cl)c1Cl
active: [1] 57.2 µM | [2] 62.2 µM
inactive: [7] | [8] | [4] | [5]

COC(C(=O)O)c1ccccc1 (centres undefined)
inactive: [1] | [2] | [3] | [4] | [6]

CC(C)(Oc1ccc(CCNC(=O)c2ccc(Cl)cc2)cc1)C(=O)O
inactive: [1] | [2] | [3] | [4] | [6]

CC(=O)[O][Al][O]C(C)=O
inactive: [1] | [2] | [3] | [4] | [6]

C=CC[N+](C)(C)CC=C
inactive: [1] | [2] | [3] | [4] | [6]

O=C(Cl)c1cccc(C(=O)Cl)c1
inactive: [1] | [2] | [3] | [4] | [6]

CCCOCC(C)O (centres undefined)
not listed: [7] | [8]
inactive: all other assays above
